This note sets out measurements from PubChem BioAssay (NCI).

Test systems include DU-145 prostate; K-562 leukemia; MALME-3M melanoma; MDA-MB-231 breast; RXF 393 renal; SF-268 CNS; SF-295 CNS; SF-539 CNS; UACC-257 melanoma; M14 melanoma.
What all share (assay): NCI-60 one-dose screen, 48 h (100 = growth as untreated, 0 = no growth, -100 = all killed)
Conditions in all cases: 10 µM unless noted

“And” between values parts separate entries of the source, which are not always exact repeats. Equal values may be shown once. About 83,000 compounds went through this panel and 20% of them were active in at least one assay; those are over-represented in the sample as a whole.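 Plates (96-well) were seeded with cells, treated with compound at one concentration, and incubated for 48 hours before percent growth was determined.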 A number with no mark means an inactive call. The source made the active and inactive calls. The calls were made as follows: active = growth percent below 10; inactive = the rest.

Take `CCOC(=O)n1cc(-c2nonc2-c2cn(C)c3ccc(OC)cc23)c2cc(F)ccc21`: the growth was 92.7% with DU-145 prostate; 67.7% with K-562 leukemia; 81.9% in the experiment with MALME-3M melanoma; 71.4% in the experiment on MDA-MB-231 breast; 89.6% with RXF 393 renal; 83.1% with SF-268 CNS. Also, the growth in the experiment on SF-295 CNS is 60.8%; in the experiment with SF-539 CNS, 86.1%; in the experiment with UACC-257 melanoma it was 74.5%; with M14 melanoma it was 83.9%.
`O=C1/C(=C/c2ccc(-c3ccccc3C(F)(F)F)o2)SC(=S)N1CCc1ccc(O)cc1`: the growth with DU-145 prostate was 66.2%; with K-562 leukemia, 17.5%; in the experiment on MALME-3M melanoma it was 32.2%; in the experiment on MDA-MB-231 breast, 67%; in the experiment with RXF 393 renal, 71.2%; with SF-268 CNS, 51.4%. Further, the growth in the experiment with SF-295 CNS is 54.4%; in the experiment on SF-539 CNS it was 54.2%; in the experiment with UACC-257 melanoma it was 67%; in the experiment on M14 melanoma it was 34.4%.
`Cc1ccc(-c2nc([P+](c3ccccc3)(c3ccccc3)c3ccccc3)c(Nc3ccccc3)o2)cc1`: the growth with DU-145 prostate was 13.2%; with K-562 leukemia, 0.731% (active); in the experiment with MALME-3M melanoma it was -44.1% (active); in the experiment on MDA-MB-231 breast, -36.5% (active); with RXF 393 renal it was -31.7% (active); with SF-268 CNS, 10.6%. The growth was -21% (active) in the experiment on SF-295 CNS, -76.6% (active) in the experiment on SF-539 CNS, -13.5% (active) in the experiment with UACC-257 melanoma and -40.4% (active) in the experiment on M14 melanoma.
As for `NNCCc1ccccc1`, the growth was 122% and 108% in the experiment on DU-145 prostate; 91.5% and 105% in the experiment on K-562 leukemia; 82.1% in the experiment with MALME-3M melanoma; 93.4% and 83.5% in the experiment on MDA-MB-231 breast; 122% and 80.3% in the experiment on RXF 393 renal; 108% and 96.1% in the experiment with SF-268 CNS. For the same compound, the growth was 106% and 92% with SF-295 CNS; 96.9% in the experiment on SF-539 CNS; 121% in the experiment with UACC-257 melanoma; 101% and 96.1% with M14 melanoma.
For the compound `CCCCCCCC/C=C\CCCCCCCCOc1ccccc1CC(=O)NCC[N+]1(C)CCOCC1`, the growth was 85.3% in the experiment with DU-145 prostate; 56.9% with K-562 leukemia; 100% in the experiment with MALME-3M melanoma; 80.1% in the experiment on MDA-MB-231 breast; 24.7% in the experiment on RXF 393 renal; 66.8% with SF-268 CNS. Further, the growth in the experiment with SF-295 CNS is 67.6%; in the experiment on SF-539 CNS it was 91.3%; in the experiment with UACC-257 melanoma, 83.8%; in the experiment on M14 melanoma, 75.6%.
As for `COc1cc(CNC(=O)CCCC/C=C/C(C)C)ccc1OCc1cn(-c2ccc([N+](=O)[O-])cc2)nn1`, the growth is 105% with DU-145 prostate; 74.5% in the experiment on K-562 leukemia; 98.4% in the experiment with MALME-3M melanoma; 75.3% in the experiment on MDA-MB-231 breast; 99.7% in the experiment on RXF 393 renal; 86.1% in the experiment with SF-268 CNS. Also, the growth in the experiment with SF-295 CNS was 89%; in the experiment with SF-539 CNS, 104%; with UACC-257 melanoma, 82.6%; in the experiment on M14 melanoma, 89.7%.
As for `CCOc1ccccc1NC(=O)c1cc2ccccc2cc1O`, the growth with DU-145 prostate is 78.5%; in the experiment with K-562 leukemia it was 22.8%; with MALME-3M melanoma it was 49.8%; with MDA-MB-231 breast it was 54.9%; in the experiment on RXF 393 renal it was 63.2%; in the experiment with SF-268 CNS it was 80.6%. The growth with SF-295 CNS was 106%; with SF-539 CNS, 84.6%; in the experiment on UACC-257 melanoma it was 54.2%; in the experiment on M14 melanoma, 64.6%.
As to `CCN(CC)/C([O-])=c1\cccc\c1=C1\N=C(c2ccccc2)N=C1[n+]1ccc(-c2ccccc2)cc1`, the growth is 102% with DU-145 prostate; 96.7% with K-562 leukemia; 92.7% in the experiment with MALME-3M melanoma; 100% in the experiment on MDA-MB-231 breast; 104% in the experiment on RXF 393 renal; 102% in the experiment on SF-268 CNS. The growth was 100% with SF-295 CNS, 89.1% with SF-539 CNS, 92.9% with UACC-257 melanoma and 89.6% in the experiment with M14 melanoma.
Regarding `O=C(Cn1cc(CN2CCN(c3ccnc4cc(Cl)ccc34)CC2)nn1)Nc1cccc([N+](=O)[O-])c1`, the growth in the experiment with DU-145 prostate was 100%; in the experiment with K-562 leukemia, 68.8%; in the experiment with MALME-3M melanoma, 102%; with MDA-MB-231 breast it was 64.8%; in the experiment on RXF 393 renal, 77.2%; in the experiment with SF-268 CNS, 84.6%. Also, the growth was 100% with SF-295 CNS, 88.7% in the experiment with SF-539 CNS, 98.3% in the experiment with UACC-257 melanoma and 103% in the experiment with M14 melanoma.
For `CCCCn1c(C(=O)c2c[nH]c3ccccc23)n[nH]c1=S`, the growth was 104% with DU-145 prostate; 76.1% in the experiment on K-562 leukemia; 111% in the experiment on MALME-3M melanoma; 96.4% in the experiment with MDA-MB-231 breast; 107% in the experiment on RXF 393 renal; 96.9% in the experiment on SF-268 CNS. Further, the growth in the experiment with SF-295 CNS is 103%; in the experiment on SF-539 CNS, 102%; in the experiment with UACC-257 melanoma, 94.8%; in the experiment on M14 melanoma it was 92.4%.
On to `N#CC(Cc1cccc2ccccc12)c1cc2ccccc2[nH]1` (stereo not given), for which the growth with DU-145 prostate was 103%; with K-562 leukemia, 86.6%; with MALME-3M melanoma, 81.9%; in the experiment with MDA-MB-231 breast it was 81.4%; with RXF 393 renal, 87.8%; in the experiment with SF-268 CNS, 89.3%. The growth in the experiment on SF-295 CNS was 95.9%; in the experiment with SF-539 CNS, 102%; with UACC-257 melanoma, 93.9%; in the experiment with M14 melanoma, 82.6%.
Take `CN1C(=O)N(C)C2(c3ccccc3)N(CC(=O)Nc3ccccc3O)C(=O)NC12c1ccccc1` (stereo not given): the growth is 110% with DU-145 prostate; 101% in the experiment with K-562 leukemia; 107% with MALME-3M melanoma; 101% in the experiment on MDA-MB-231 breast; 113% with RXF 393 renal; 96.5% in the experiment on SF-268 CNS. Further, the growth is 101% in the experiment on SF-295 CNS, 96.4% in the experiment with SF-539 CNS, 125% in the experiment with UACC-257 melanoma and 105% in the experiment on M14 melanoma.
Turning to `CC1(Cc2ccccc2)CC2=C(C(=O)O1)C(c1ccccc1)NC(=O)N2` (stereo not given), the growth is 111% with DU-145 prostate; 78.4% in the experiment with K-562 leukemia; 104% in the experiment with MALME-3M melanoma; 103% in the experiment on MDA-MB-231 breast; 108% with RXF 393 renal; 110% with SF-268 CNS. The growth in the experiment on SF-295 CNS was 104%; with SF-539 CNS it was 94.5%; with UACC-257 melanoma it was 101%; in the experiment with M14 melanoma, 98%.
